Our source for the Potency values is PubChem BioAssay AID488850 (National Center for Advancing Translational Sciences (NCATS), 2010).

Results filed as inconclusive are left out. The source made the active and inactive calls. Calls come from the whole dose curve; as a rule, active = well fitted activation curve with a large enough effect; inconclusive = small, poorly fitted or top-dose-only effect; inactive = flat fitted curve, though single readings scatter.

For this assay, the target named is Lysosomal acid glucosylceramidase (Homo sapiens) (UniProt P04062). In words: qHTS Assay for Inhibitors and Activators of N370S glucocerebrosidase as a Potential Chaperone Treatment of Gaucher Disease: Purified N370S Glucocerebrosidase Confirmation for Probe SAR. To be noted: purified N370S GC, 4MU-glucoside fluorescence, 40 min; series mostly up to 57.5 µM. From the text: NIH Chemical Genomics Center [NCGC] NIH Molecular Libraries Probe Production Centers Network [MLPCN] MLPCN Grant: MH086442-01 Assay Submitter (PI): Wei Zheng Glucocerebrosidase (GC) catalyzes the hydrolysis of beta-glucocerebroside to glucose and ceramide in lysosomes. Mutations in the glucocerebrosidase gene result in Gaucher disease, an autosomal recessive lysosomal storage disorder. Many of the mutations encountered in patients with Gaucher disease are missense alterations that may cause misfolding, decreased stability and/or mistrafficking of this lysosomal protein. […] These inhibitors include iminosugar analogs and three non-iminosugar inhibitors identified from a previous HTS of 62,000 compounds with the wild type recombinant enzyme. However, the enhancement of enzyme activity by the chaperone action of an enzyme inhibitor must be balanced against the direct inhibition of the enzyme. An enzyme activator could also function as a chaperone by binding to the enzyme and helping to correct its misfolding and mistrafficking. While activators for GC have not yet been identified, they may have better therapeutic potential than inhibitors. Therefore the discovery and development of chemical activators may provide a new strategy for the chaperone therapy. We have optimized a new assay using N370S mutant GC derived from the spleen of a Gaucher patient. […] In addition, the MLPCN compound library has expanded, which increases the chance of finding new and better probes. This assay characterizes compound activity using purified mutant enzyme instead of tissue homogenate. Compound activity differences may be due to the absence of endogenous cofactors found in tissue homogenate.
Sequence of Lysosomal acid glucosylceramidase (Homo sapiens) (P04062 whole entry N409S): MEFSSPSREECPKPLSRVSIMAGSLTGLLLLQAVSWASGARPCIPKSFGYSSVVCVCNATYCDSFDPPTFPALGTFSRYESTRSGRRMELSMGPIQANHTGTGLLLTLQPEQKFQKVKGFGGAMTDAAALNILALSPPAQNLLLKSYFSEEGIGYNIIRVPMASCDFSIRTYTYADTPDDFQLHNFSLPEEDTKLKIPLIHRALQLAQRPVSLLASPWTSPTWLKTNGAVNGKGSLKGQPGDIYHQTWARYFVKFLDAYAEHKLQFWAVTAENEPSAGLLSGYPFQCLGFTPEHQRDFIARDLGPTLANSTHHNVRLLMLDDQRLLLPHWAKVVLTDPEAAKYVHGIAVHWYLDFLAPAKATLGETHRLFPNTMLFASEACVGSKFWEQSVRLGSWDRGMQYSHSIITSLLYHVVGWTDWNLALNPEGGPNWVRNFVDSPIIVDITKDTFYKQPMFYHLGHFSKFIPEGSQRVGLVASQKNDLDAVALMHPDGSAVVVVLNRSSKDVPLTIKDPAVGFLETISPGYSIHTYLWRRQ
NCGC Assay Protocol Summary: This is a fluorogenic enzyme assay with 4-methylumbelliferyl-beta-D-glucopyranoside as the substrate and purified N370S glucocerebrosidase as the enzyme preparation. Upon the hydrolysis of this fluorogenic substrate, the resulting product, […] which can be detected by a standard fluorescence plate reader. Data were normalized to the controls for basal activity (without enzyme) and 100% activity (with enzyme). The AC50 values were determined from concentration-response data modeled with the standard Hill equation. Assay buffer: 50 mM citric acid (titrated with potassium phosphate to pH 5.0), 100 mM potassium chloride, 10 mM sodium chloride, 1 mM magnesium chloride, 0.01% Tween-20. 1536-well assay protocol: (1) Add 2 ul/well of glucocerebrosidase enzyme solution (5 nM final) (2) Add 23 nL compounds in DMSO solution. The final titration was 0.5 nM to 58 uM. (3) Add 2 ul of substrate (1 mM final) (4) Incubate at 37C for 40 min. (5) Add 2 ul stop solution (1M NaOH and 1M Glycine mixture, pH 10) (6) Detect the assay plate in a ViewLux plate reader (PerkinElmer) with Ex=365 nm and Em=440nm. Keywords: Glucocerebrosidase, beta-glucosidase, Gaucher Disease, pharmacological chaperone, chaperone therapy, high throughput screening, glucocerebrosidase inhibitor, MLSMR, MLSCN, NIH Roadmap, qHTS and NCGC
Background: qHTS replaces the single test concentration by a dilution series.
With `Cc1cc(C)n2ncc(C(=O)Nc3ccc4c(c3)OCCO4)c2n1`, the Potency is 16.3 µM (active).
Regarding `CC(=O)c1ccc(NC(=O)c2cnn3c(C)cc(C)nc23)cc1`, the Potency entry is “inactive”.
On to `CC(=O)Nc1ccccc1NC(=O)c1cnn2c(C)cc(C)nc12`, for which the Potency result is “inactive”.
In the case of `Cc1cc(C)n2ncc(C(=O)Nc3ccc(S(C)(=O)=O)cc3)c2n1`, the Potency entry is “inactive”.
To `O=C(Nc1cnn(Cc2ccc(F)cc2)c1)c1cnn2c(C(F)F)cc(-c3ccccc3)nc12` belongs 10.3 µM (active); to `Cc1cc(C)n2ncc(C(=O)Nc3cccc(C(F)(F)F)c3)c2n1`, 20.6 µM (active).
To `Cc1cc(C)n2ncc(C(=O)Nc3ccncc3)c2n1` belongs “inactive”; to `Cc1cc(C)n2ncc(C(=O)NC3CCC(C(C)(C)C)CC3)c2n1` (stereo unspecified), 7.3 µM (active).
To `COc1ccc(NC(=O)c2cnn3c(C)cc(C)nc23)cc1` belongs 14.6 µM (active); to `Cc1cc(C)n2ncc(C(=O)N3CCCC3)c2n1`, “inactive”; to `Cc1cc(C)n2ncc(C(=O)NC3CCCCC3)c2n1`, 11.6 µM (active).
For the molecule `Cc1cc(C)n2ncc(C(=O)NCc3ccco3)c2n1`, the Potency was 20.6 µM (active).
In the case of `CNC(=O)c1cnn2c(C)cc(C)nc12`, the Potency result was “inactive”.
Take `Cc1ccc(NC(=O)c2cnn3c(C)cc(C)nc23)c(C)c1`: the Potency was 23.1 µM (active).
To `COc1ccc(NC(=O)c2cnn3c(C)cc(C)nc23)cc1Cl` belongs 25.9 µM (active); to `Cc1cc(C)n2ncc(C(=O)Nc3cccc(C#N)c3)c2n1`, “inactive”; to `Cc1ccc(NC(=O)c2cnn3c(C)cc(C)nc23)cc1`, 16.3 µM (active).
On to `Cc1cc(C)n2ncc(C(=O)Nc3ccccc3)c2n1`, for which the Potency is 9.19 µM (active).
Under `Cc1cc(C)n2ncc(C(=O)Nc3ccc(C)c(C)c3)c2n1` stands 7.3 µM (active); under `CC(=O)c1cccc(NC(=O)c2cnn3c(C)cc(C)nc23)c1`, 20.6 µM (active); under `Cc1cc(C)n2ncc(C(=O)Nc3ccc(Br)cc3)c2n1`, 16.3 µM (active).
To `Cc1cc(C)n2ncc(C(=O)Nc3ccc4c(c3)CCC4)c2n1` belongs 11.6 µM (active); to `C#Cc1ccc(NC(=O)c2cnn3c(C)cc(C)nc23)cc1`, 6.51 µM (active); to `Cc1cc(C)n2ncc(C(=O)Nc3ccc4c(c3)OCO4)c2n1`, 5.17 µM (active).
To `CCc1ccc(NC(=O)c2cnn3c(C)cc(C)nc23)cc1` belongs 16.3 µM (active).
Consider `Cc1cc(C)n2ncc(C(=O)Nc3ccc(C(F)(F)F)cc3)c2n1`, for which the Potency is 13 µM (active).
Regarding `Cc1cc(C)n2ncc(C(=O)Nc3ccccc3C)c2n1`, the Potency is 13 µM (active).
Under `Cc1cc(C)n2ncc(C(=O)NCc3ccccc3)c2n1` stands 13 µM (active); under `COc1ccc(NC(=O)c2cnn3c(C)cc(C)nc23)cc1F`, 5.8 µM (active).
To `O=C(Nc1ccccc1Sc1ccccc1)c1cnn2c1NC(=C1CC1)C=C2C(F)F` belongs 16.3 µM (active); to `Cc1cccc(NC(=O)c2cnn3c(C)cc(C)nc23)c1`, 18.3 µM (active).
